Data published in PubChem BioAssay (NCATS).
Results filed as inconclusive are left out. Calls of active or inactive are those of the source. Unless noted, calls come from the whole dose curve; as a rule, active = well fitted curve in the direction sought with a large enough effect; inconclusive = small, poorly fitted or top-dose-only effect, or another doubt; inactive = no such curve, though single readings can be large; an effect the other way counts as inactive or inconclusive.

Tests used:
[1] = target: Cytochrome P450 1A2 (Homo sapiens) (UniProt P05177); experiment: p450-cyp1a2 (AID 410; calls by dose curve; note: potency is the fitted concentration of half-maximal effect)
Cytochrome P450 1A2 (Homo sapiens), sequence (P05177 whole entry, looked up): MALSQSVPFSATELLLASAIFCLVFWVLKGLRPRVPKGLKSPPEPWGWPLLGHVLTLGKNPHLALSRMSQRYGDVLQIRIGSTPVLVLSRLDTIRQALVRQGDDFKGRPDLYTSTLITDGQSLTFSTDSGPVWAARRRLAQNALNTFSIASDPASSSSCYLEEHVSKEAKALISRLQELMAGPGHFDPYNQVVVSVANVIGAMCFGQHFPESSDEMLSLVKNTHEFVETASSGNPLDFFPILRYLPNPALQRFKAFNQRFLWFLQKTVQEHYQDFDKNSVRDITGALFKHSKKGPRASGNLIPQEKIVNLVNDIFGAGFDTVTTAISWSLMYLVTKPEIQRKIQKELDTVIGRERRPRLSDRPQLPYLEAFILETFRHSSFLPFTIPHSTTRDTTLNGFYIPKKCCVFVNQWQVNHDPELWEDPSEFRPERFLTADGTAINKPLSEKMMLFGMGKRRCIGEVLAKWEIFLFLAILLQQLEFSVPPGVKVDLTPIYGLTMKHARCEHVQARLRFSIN
Outline: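 Luminescent readout of luciferin formed from Luciferin-ME by human CYP1A2; data normalized against complete inhibition by 57 uM furafylline. Enzyme 20nM, substrate 100uM at Km, 100mM KPO4 buffer, 60 min reaction at room temperature.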

[2] = target: Glucocorticoid receptor (Homo sapiens) (UniProt P04150); experiment: GR-GFP Redistribution (AID 450;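 active = compounds whose dose series gives a full or clear partial fitted curve of increased nuclear translocation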; note: potency is the fitted concentration of half-maximal effect); settings: U2OS GR-GFP nuclear translocation, laser cytometry, 2 h
Glucocorticoid receptor (Homo sapiens), sequence (P04150 whole entry, looked up, the tested form may be a part): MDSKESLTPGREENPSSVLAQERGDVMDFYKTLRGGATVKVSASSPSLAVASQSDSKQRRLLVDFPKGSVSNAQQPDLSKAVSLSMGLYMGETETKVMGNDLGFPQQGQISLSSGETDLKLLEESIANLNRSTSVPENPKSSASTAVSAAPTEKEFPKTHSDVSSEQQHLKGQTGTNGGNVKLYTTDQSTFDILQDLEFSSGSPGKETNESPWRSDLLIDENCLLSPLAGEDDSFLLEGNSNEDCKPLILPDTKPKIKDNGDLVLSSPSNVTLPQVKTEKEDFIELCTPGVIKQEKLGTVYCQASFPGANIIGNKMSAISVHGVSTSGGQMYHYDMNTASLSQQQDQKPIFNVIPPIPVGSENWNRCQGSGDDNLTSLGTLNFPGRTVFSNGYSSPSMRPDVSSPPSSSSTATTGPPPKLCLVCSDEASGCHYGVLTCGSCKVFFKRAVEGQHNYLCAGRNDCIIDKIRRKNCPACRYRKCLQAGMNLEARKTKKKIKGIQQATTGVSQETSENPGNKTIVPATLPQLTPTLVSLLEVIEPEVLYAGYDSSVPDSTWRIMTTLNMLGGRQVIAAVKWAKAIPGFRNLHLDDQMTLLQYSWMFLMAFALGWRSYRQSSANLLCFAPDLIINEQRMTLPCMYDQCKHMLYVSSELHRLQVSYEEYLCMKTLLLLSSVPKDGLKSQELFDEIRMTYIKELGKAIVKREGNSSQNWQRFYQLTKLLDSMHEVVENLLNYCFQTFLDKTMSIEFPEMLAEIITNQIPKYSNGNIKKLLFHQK

[3] = target: Glucocorticoid receptor (Homo sapiens) (UniProt P04150); experiment: GR-EFC Redistribution (AID 451; calls by dose curve; note: potency is the fitted concentration of half-maximal effect); settings: CHO-K1 GR-EFC translocation, beta-gal luminescence, 2 h
Outline: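 CHO-K1 cells expressing nuclear EA and GR-ED fragments of b-gal; compounds titrated up to 46 uM final, 2 h at 37 C. GR nuclear translocation read as complemented b-gal luminescence after 1 h RT detection.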

[4] = target: Mitogen-activated protein kinase 10 (Mus musculus) (UniProt Q61831); experiment: JNK3 AlphaScreen Assay (AID 530; active = well fitted curve in either direction with a large enough effect, not every such curve was filed as active;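 note: kinase came from lysate of stimulated human HepG2 cells; signal reports phosphorylation of biotinylated GST-cJun 1-79 at Ser73 with 10 µM ATP; series mostly up to about 57 µM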)
Outline: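 Pre-activated (IL-1β/TNFα) JNK3 in HepG2 lysates phosphorylates biotin-GST-cJun(1-79), 10 uM ATP; anti-phospho-cJun(Ser73) AlphaScreen read at room temperature, pH 7.6 Tris buffer. Compounds pre-incubated 15 min as titrations.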

[5] = target: Cytochrome P450 2C9 (Homo sapiens) (UniProt P11712); experiment: qHTS Assay for Inhibitors and Substrates of Cytochrome P450 2C9 (AID 883); note: nearly all actives have a fitted effect of over 60% in size; note: potency is the fitted concentration of half-maximal effect
Cytochrome P450 2C9 (Homo sapiens), sequence (P11712 whole entry, looked up): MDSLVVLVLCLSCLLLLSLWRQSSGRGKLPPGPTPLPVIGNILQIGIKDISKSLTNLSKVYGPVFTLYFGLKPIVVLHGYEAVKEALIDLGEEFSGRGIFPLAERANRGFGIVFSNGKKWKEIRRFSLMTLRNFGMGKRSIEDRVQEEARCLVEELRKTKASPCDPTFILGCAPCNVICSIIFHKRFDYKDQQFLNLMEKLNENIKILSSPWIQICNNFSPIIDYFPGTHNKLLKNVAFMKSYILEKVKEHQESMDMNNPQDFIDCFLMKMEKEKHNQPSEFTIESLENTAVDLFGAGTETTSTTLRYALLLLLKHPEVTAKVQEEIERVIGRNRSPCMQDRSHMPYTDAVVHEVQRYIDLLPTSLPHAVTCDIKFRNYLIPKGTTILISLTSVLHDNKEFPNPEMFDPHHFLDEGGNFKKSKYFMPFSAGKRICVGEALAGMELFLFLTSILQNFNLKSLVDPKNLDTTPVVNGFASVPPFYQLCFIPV
Outline: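 10nM CYP2C9 + 100uM Luciferin-H (=KM), 25mM KPO4; cpd 10 min 37C; NADPH regen, 60 min 37C; stop/detect with P450 Glo-Buffer 20 min; luminescence. Norm. to 57uM sulphaphenazole as full inhibition.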

[6] = target: Cytochrome P450 3A4 (Homo sapiens) (UniProt P08684); experiment: qHTS Assay for Activators of Cytochrome P450 3A4 (AID 885); note: nearly all actives have a fitted effect of over 65% in size
Cytochrome P450 3A4 (Homo sapiens), sequence (P08684 whole entry, looked up): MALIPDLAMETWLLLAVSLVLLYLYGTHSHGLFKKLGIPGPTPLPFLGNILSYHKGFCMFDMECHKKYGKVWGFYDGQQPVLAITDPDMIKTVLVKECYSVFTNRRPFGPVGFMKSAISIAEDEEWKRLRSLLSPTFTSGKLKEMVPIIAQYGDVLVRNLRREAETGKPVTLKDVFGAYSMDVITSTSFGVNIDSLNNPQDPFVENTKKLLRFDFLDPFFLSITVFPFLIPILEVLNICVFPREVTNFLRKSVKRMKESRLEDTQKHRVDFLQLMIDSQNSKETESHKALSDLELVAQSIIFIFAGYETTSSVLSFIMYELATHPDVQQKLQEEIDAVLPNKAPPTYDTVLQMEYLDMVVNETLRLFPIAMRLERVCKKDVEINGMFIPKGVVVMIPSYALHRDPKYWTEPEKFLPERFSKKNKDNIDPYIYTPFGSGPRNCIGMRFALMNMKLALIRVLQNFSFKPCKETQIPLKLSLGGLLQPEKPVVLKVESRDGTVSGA
Outline: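 Human CYP3A4 (20 nM) with Luciferin-PPXE at 25 uM (its KM) in 200 mM KPO4; 10 min compound preincubation, then NADPH regeneration and 60 min reaction at RT. Luciferin read by luminescence; normalized to 57 uM ketoconazole full inhibition.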

[7] = target: DNA dC->dU-editing enzyme APOBEC-3G (Homo sapiens) (UniProt Q9HC16); experiment: qHTS for inhibitors of Vif-A3G interactions: Validation (AID 588379)
DNA dC->dU-editing enzyme APOBEC-3G (Homo sapiens), sequence (Q9HC16 whole entry, looked up): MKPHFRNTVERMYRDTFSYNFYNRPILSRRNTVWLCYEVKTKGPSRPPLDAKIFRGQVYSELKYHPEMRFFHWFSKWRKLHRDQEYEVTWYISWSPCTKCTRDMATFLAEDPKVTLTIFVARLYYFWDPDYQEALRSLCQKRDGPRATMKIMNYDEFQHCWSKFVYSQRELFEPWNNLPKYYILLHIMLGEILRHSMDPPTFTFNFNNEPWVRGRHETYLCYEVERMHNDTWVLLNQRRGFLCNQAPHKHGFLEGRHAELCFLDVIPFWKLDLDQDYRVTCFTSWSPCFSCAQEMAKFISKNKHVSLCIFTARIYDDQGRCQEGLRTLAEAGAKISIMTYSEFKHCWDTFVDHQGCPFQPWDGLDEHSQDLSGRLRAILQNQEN
Outline: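 HeLa cells stably expressing Vif and A3G-eYFP, 700 cells/well, incubated overnight at 37 deg C, then exposed to compound overnight at 37 deg C. Inhibition of Vif-mediated degradation read as increased yellow fluorescence (Ex 488/Em 500-530) by laser-scanning cytometry.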

[8] = system: Zika virus NS2B-NS3 protease; experiment: Primary screen GU AMC qHTS for Zika virus inhibitors (AID 1347154); note: nearly all actives have a fitted effect of over 70% in size
Outline: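 Unlinked Zika NS2B hydrophilic domain–NS3 protease complex at 25 nM in 10 mM Tris-HCl pH 8.0, 0.01% Tween 20, with an AMC peptide substrate. Fluorescence change (340/450 nm) over 15 min at room temperature, normalized to controls, fitted to 4-parameter Hill.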

[9] = Primary qHTS for small molecule stabilizers of the endoplasmic reticulum resident proteome: Secreted ER Calcium Modulated Protein (SERCaMP) assay (AID 1508630)
Outline: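 GLuc-SERCaMP-expressing SH-SY5Y cells, pretreated 16 h with compound, are challenged with thapsigargin to empty ER calcium stores; after 4 h, coelenterazine is added directly to the medium and luminescence is imaged.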

[10] = target: 3',5'-cyclic-AMP phosphodiesterase 4B (Homo sapiens) (UniProt Q07343); experiment: qHTS Assay for Inhibitors of PDE-IV (AID 607; active = well fitted activation curve with a large enough effect in the main read-out, with a control signal flat, not every such curve was filed as active)
3',5'-cyclic-AMP phosphodiesterase 4B (Homo sapiens), sequence (Q07343 whole entry, looked up): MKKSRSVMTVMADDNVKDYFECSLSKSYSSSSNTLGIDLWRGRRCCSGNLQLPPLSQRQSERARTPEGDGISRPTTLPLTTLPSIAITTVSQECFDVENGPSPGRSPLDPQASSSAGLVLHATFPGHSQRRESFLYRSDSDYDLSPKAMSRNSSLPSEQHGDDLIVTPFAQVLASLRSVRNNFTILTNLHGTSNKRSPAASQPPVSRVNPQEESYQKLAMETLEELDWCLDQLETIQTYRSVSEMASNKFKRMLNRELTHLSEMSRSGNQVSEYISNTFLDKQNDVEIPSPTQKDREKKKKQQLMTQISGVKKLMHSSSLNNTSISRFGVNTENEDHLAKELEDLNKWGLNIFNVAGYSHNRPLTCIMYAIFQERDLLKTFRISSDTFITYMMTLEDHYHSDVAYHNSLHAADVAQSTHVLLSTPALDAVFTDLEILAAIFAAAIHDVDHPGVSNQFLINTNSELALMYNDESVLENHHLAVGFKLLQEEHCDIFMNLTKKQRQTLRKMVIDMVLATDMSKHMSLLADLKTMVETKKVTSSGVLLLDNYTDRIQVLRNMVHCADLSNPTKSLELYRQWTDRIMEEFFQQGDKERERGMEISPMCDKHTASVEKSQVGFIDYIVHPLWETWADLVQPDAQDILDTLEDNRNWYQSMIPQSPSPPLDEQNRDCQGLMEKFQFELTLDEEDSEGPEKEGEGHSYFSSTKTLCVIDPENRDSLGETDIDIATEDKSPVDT
Outline: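 HEK293 ACTOne cells with CNG channel (1000/well), endogenous PDE4; membrane potential dye, compounds up to 22.9 uM final. Fluorescence Ex 535/Em 590; RO 20-1724 (100 uM final) as reference.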

[11] = target: Ubiquitin carboxyl-terminal hydrolase 1 (Homo sapiens) (UniProt O94782); experiment: Inhibitors of USP1/UAF1: Pilot qHTS (AID 504865); note: nearly all actives have a fitted effect of over 35% in size; note: potency is the fitted concentration of half-maximal effect
Ubiquitin carboxyl-terminal hydrolase 1 (Homo sapiens), sequence (O94782 whole entry, looked up): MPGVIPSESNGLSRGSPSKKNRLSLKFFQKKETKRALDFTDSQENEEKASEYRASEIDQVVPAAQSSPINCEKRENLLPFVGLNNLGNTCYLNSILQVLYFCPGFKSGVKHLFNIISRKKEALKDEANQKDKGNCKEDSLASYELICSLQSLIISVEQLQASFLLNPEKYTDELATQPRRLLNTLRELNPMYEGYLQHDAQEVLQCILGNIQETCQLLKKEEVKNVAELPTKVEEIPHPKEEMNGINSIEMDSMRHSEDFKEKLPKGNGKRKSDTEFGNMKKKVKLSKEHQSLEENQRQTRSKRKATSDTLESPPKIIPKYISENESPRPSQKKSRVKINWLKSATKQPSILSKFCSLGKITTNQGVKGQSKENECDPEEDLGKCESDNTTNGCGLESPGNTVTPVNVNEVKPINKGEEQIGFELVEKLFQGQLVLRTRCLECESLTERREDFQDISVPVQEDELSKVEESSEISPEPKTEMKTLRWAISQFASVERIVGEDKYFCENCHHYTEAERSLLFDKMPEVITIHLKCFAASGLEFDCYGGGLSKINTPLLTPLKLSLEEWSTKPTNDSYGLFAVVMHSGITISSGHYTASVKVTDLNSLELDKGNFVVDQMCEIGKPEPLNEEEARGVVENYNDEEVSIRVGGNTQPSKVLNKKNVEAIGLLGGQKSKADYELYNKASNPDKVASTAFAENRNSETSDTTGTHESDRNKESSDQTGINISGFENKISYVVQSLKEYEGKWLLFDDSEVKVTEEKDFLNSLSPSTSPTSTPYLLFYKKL
Outline: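 USP1/UAF1 complex (1nM) preincubated with compound 15 min at room temperature, then Ub-Rho substrate (150nM final) added. Fluorescence read kinetically at 480/540 nm, 6 reads every 60 seconds. Buffer: 50mM HEPES pH 7.8, 0.5mM EDTA, 0.1 mg/ml BSA, 1mM TCEP, 0.01% Tween-20.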

[12] = target: Cytochrome P450 2D6 (Homo sapiens) (UniProt P10635); experiment: qHTS Assay for Inhibitors and Substrates of Cytochrome P450 2D6 (AID 891); note: potency is the fitted concentration of half-maximal effect; nearly all actives have a fitted effect of over 60% in size
Cytochrome P450 2D6 (Homo sapiens), sequence (P10635 whole entry, looked up): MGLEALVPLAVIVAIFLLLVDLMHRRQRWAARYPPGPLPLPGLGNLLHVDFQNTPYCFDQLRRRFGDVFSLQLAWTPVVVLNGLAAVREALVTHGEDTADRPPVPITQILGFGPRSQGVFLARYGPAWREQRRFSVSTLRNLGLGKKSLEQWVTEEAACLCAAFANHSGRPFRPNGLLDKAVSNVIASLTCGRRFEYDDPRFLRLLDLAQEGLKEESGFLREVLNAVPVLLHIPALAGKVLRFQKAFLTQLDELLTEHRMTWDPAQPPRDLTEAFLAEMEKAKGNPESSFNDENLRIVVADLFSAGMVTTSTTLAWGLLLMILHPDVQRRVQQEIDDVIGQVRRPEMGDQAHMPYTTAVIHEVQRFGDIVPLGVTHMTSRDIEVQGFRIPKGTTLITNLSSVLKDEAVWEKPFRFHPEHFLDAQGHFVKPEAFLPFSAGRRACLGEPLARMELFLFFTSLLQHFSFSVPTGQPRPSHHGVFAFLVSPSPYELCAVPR
Outline: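 Human CYP2D6 (5 nM) with 30 uM Luciferin-ME EGE (at Km) in 100 mM KPO4, compound preincubated 10 min, then NADPH regeneration system for 60 min at room temperature. Luciferin read by luminescence; normalized to 1.43 uM quinidine.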

[13] = target: Cytochrome P450 3A4 (Homo sapiens) (UniProt P08684); experiment: qHTS Assay for Inhibitors and Substrates of Cytochrome P450 3A4 (AID 884); note: potency is the fitted concentration of half-maximal effect; nearly all actives have a fitted effect of over 50% in size
Outline: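 20 nM human CYP3A4 with 25 uM Luciferin-PPXE (at KM) in 200 mM KPO4, preincubated 10 min with compound; NADPH regeneration started a 60 min RT reaction. Luciferin detected by luminescence, normalized to 57 uM ketoconazole as full inhibition.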

[14] = target: Guanine nucleotide-binding protein G(i) subunit alpha-1 (Homo sapiens) (UniProt P63096); experiment: qHTS Assay for Inhibitors of RGS12 GoLoco Motif Activity (Green Fluorophore) (AID 879);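 note: negative values mean loss of peptide binding seen as reduced polarization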
Outline: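 Fluorescence polarization assay: 50 nM Gαi1 with 10 nM FITC-labeled RGS12 GoLoco peptide in 10 mM Tris pH 7.5, 150 mM NaCl, 0.1 mM GDP, 0.05% NP40, 10 min at room temperature with compound.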

[15] = target: Muscarinic acetylcholine receptor M1 (Rattus norvegicus) (UniProt P08482); experiment: qHTS Assay for Antagonists of Acetylcholine Muscarinic M1 Receptor: Measurement of IP-One Response (AID 944); note: potency is the fitted concentration of half-maximal effect; nearly all actives have a fitted effect of over 75% in size
Outline: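 M1-CHO (rat), 2000 cells/well, overnight recovery; cpd 10 min; carbachol EC80 (200 nM), 30 min, HEPES buffer + 50 mM LiCl pH 7.4; IP-One HTRF, Ex 337, Em 620/665 nm.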

[16] = target: Pyruvate kinase (Leishmania mexicana) (UniProt Q27686); experiment: qHTS Validation Assay for Inhibitors of Leishmania Mexicana Pyruvate Kinase (AID 945)
Outline: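 qHTS eight-point titrations against 0.2 nM LmPYK (E451W) in imidazole buffer pH 7.2 with 0.5 mM PEP, 0.1 mM ADP; 1 h, room temperature. Readout: PKLight luminescence, normalized to neutral DMSO wells.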

[17] = target: Pyruvate kinase PKM (Homo sapiens) (UniProt P14618); experiment: qHTS Assay for Activators of Human Muscle Pyruvate Kinase (AID 954; active = well fitted curve in the direction sought with a large enough effect, not every such curve was filed as active)
Outline: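 Purified human PKM2 (0.1 nM) with 0.5 mM PEP (Km) and 0.1 mM ADP in 50 mM imidazole pH 7.2, KCl, MgCl2, 1 h at room temperature; ATP formed read by coupled luciferase luminescence. Normalized to no-enzyme/110 uM thiadiazolimine inhibition; 0.3 nM enzyme column for activation.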

[18] = target: Alpha-galactosidase A (Homo sapiens) (UniProt P06280); experiment: Counterscreen for Glucocerebrosidase Inhibitors: qHTS Assay for Human alpha-Galactosidase at pH 4.5 (AID 992)
Outline: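 Human enzyme (2 nM) with 80 uM 4-methylumbelliferyl alpha-D-galactopyranoside in 50 mM citric acid, 0.005% Tween-20, pH 4.5, 20 min at room temperature. Compounds 0.7 nM–77 uM; fluorescence Ex 365/Em 440 after pH 10 stop; AC50 from Hill fits.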

[19] = target: alpha-glucosidase (Oryza sativa, rice) (UniProt Q653V4); experiment: Counterscreen for Glucocerebrosidase Inhibitors: qHTS Assay for Rice alpha-Glucosidase at pH 5.0 (AID 997)
Outline: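 Rice alpha-glucosidase (4 nM final) with 400 uM 4-methylumbelliferyl-alpha-D-glucopyranoside in citrate buffer pH 5.0, 20 min at room temperature, stopped at pH 10; fluorescence 365/440 nm, compounds 0.7 nM–77 uM, AC50 from Hill fits.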

[20] = target: Cytochrome P450 2C19 (Homo sapiens) (UniProt P33261); experiment: qHTS Assay for Inhibitors and Substrates of Cytochrome P450 2C19 (AID 899); note: potency is the fitted concentration of half-maximal effect; nearly all actives have a fitted effect of over 60% in size
Outline: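 Luminescent read-out of luciferin formed from Luciferin-H EGE (10uM, equal to KM). Enzyme 5nM in 50mM KPO4; compound added, 10 min at 37C, then NADPH regenerating system for 60 min at 37C. Full inhibition defined by 57uM ketoconazole.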

Measured: Potency

CS(=O)(=O)c1ccc(-c2cc(Br)sc2-c2ccc(F)cc2)cc1
inactive: [2] > 46 µM | [3] > 46 µM | [4] | [6] | [7] | [8] | [9]
active: [1] 0.398 µM | [5] 0.794 µM

COc1ccccc1N1CCN(CCN2C(=O)c3ccccc3C(C)(C)C2=O)CC1
active: [1] 39.8 µM
inactive: [2] > 46 µM | [3] > 46 µM | [4] | [10] | [6] | [11] | [7] | [8] | [9]

COc1ccccc1N1CCN(C[C@@H](C(=O)NC(C)(C)C)c2ccccc2)CC1
inactive: [2] > 46 µM | [3] > 46 µM | [11] | [7] | [8] | [9]
active: [1] 0.631 µM

CC(C)(C)Cn1nc(-c2ccc(Cl)cc2)c2c(N)ncnc21
active: [1] 0.158 µM
inactive: [2] > 46 µM | [3] > 46 µM | [11] | [7] | [8] | [9]

COc1ccc(CCCO[C@@H](Cn2ccnc2)c2ccc(OC)cc2)cc1
inactive: [2] > 46 µM | [3] > 46 µM | [4] | [8] | [9]
active: [1] 0.0158 µM

CCC(=O)N[C@@H]1CCc2cccc(OC)c2C1
inactive: [2] > 46 µM | [3] > 46 µM | [10] | [11] | [7] | [8] | [9]
active: [1] 12.6 µM

CC1(C)C(=O)NC2=C1C(=O)C(=O)c1ccccc12
inactive: [2] > 46 µM | [3] > 46 µM | [10] | [6] | [7] | [8] | [9]
active: [1] 3.16 µM | [12] 2.51 µM | [11] 0.891 µM

N[C@@H](C(=O)O)c1cc(O)ccc1Cl
active: [1] 15.8 µM
inactive: [2] > 46 µM | [3] > 46 µM | [4] | [10] | [6] | [7] | [8] | [9]

COCCNC(=O)COc1ccc(OCCNC[C@@H](O)COc2ccccc2)cc1
active: [12] 5.01 µM
inactive: [1] | [2] > 46 µM | [3] > 46 µM | [4] | [10] | [6] | [11] | [7] | [8] | [9]

c1ccc2sc(N3CCN(Cc4ccc5c(c4)OCO5)CC3)nc2c1
inactive: [2] > 46 µM | [3] > 46 µM | [4] | [6] | [11] | [7] | [8] | [9]
active: [1] 1 µM | [13] 0.631 µM

O[C@H](CCCN1CCN(c2ncc(F)cn2)CC1)c1ccc(F)cc1
active: [1] 31.6 µM
inactive: [2] > 46 µM | [3] > 46 µM | [4] | [10] | [11] | [7] | [8] | [9]

C#C[C@]1(O)CC[C@H]2[C@H]3CCC4=Cc5oncc5C[C@]4(C)[C@@H]3CC[C@]21C
active: [1] 12.6 µM | [15] 7.94 µM
inactive: [2] > 46 µM | [3] > 46 µM | [14] | [6] | [16] | [17] | [18] | [19] | [11] | [7] | [8] | [9]

CCCCN1CCC(CCC(=O)c2cc(Cl)c(N)cc2OC)CC1
inactive: [1] | [2] > 46 µM | [3] > 46 µM | [4] | [10] | [5] | [11] | [7] | [8] | [9]

O=c1[nH]c2cc(Cl)ccc2c(O)c1-c1cccc(Oc2ccccc2)c1
active: [1] 2.51 µM | [12] 6.31 µM
inactive: [2] > 46 µM | [3] > 46 µM | [4] | [11] | [7] | [8] | [9]

C[C@@H](CCCCC(=O)Nc1ccc(C(F)(F)F)cc1)NCCc1cnc[nH]1
inactive: [1] | [2] > 46 µM | [3] > 46 µM | [4] | [10] | [6] | [11] | [7] | [8] | [9]
active: [5] 7.94 µM | [13] 5.01 µM | [12] 5.01 µM

O=C(c1c(O)c2ccc(Cl)cc2[nH]c1=O)C1CC1
active: [1] 0.0794 µM
inactive: [2] > 46 µM | [3] > 46 µM | [4] | [10] | [6] | [11] | [7] | [8] | [9]

CCCCCCCC/C=C\CCCCCCCC(N)=O
inactive: [2] > 46 µM | [3] > 46 µM | [4] | [10] | [7] | [8] | [9]
active: [1] 6.31 µM

CSc1nc(NC2CCCC2)c([N+](=O)[O-])c(NC2CCCC2)n1
active: [1] 3.98 µM | [5] 2 µM | [20] 5.01 µM
inactive: [2] > 46 µM | [3] > 46 µM | [4] | [10] | [7] | [8] | [9]
